A selection: hits, their analogues and other compounds. The true share with any hit is near 11%.
Tau fluor cs = counter-screen for tau fibril formation inhibitors; Potency, µM (doses to about 57.7 µM), without a hit: top-dose activity change, negative = decrease; tau K18 P301L Alexa594 fluorescence, heparin fibrillization; 0.93% of 280,000 active; note: potency is the fitted concentration of half-maximal effect; nearly all actives have a fitted effect of over 55% in size
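Human tau K18 P301L (15 uM unlabeled, 0.24 uM Alexa 594-labeled) in 100 mM sodium acetate pH 7 with 20 uM heparin, 6 hr at 37 C. ThT 30 uM added, 1 hr ambient; Alexa 594 FP and total fluorescence read at 555/632 nm.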
Coupling enz = coupling enzyme interference in Giardia aldolase counter-screen; coupling enzyme system counterscreen, AmpLite Red fluorescence; activity change, negative = inhibition, % at 58.2 µM, hits read low; 0.67% of 290,000 active; AID 2472; in the data active = activity change below about -30%
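Fluorescence at 525 nm excitation and 598 nm emission measured inhibition of the coupled detection system without aldolase. Compounds (at 57.5 uM final) were preincubated 10 min at room temperature with coupling enzyme reagent before a 20 min substrate/AmpLite Red step.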
G9a block = inhibitors of human histone lysine methyltransferase G9a. Q96KQ7. G9a H3K9 monomethylation, AlphaScreen, 2 h. Potency, µM (series often up to 102 µM), inactives show at the top dose activity, negative = inhibition, hits mostly inhibitors. 8.8% of 350,000 active. AID 504332; note: potency is the fitted concentration of half-maximal effect; nearly all actives have a fitted effect of over 75% in size
Target sequence (Q96KQ7 913-1193 limits assumed): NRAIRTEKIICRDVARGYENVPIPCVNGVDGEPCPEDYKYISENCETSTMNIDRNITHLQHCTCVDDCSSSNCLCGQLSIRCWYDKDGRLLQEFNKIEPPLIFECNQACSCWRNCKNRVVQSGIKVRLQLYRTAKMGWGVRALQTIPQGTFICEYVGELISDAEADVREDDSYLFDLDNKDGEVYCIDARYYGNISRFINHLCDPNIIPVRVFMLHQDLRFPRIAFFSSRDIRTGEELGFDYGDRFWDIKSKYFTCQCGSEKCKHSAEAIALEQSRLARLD
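Quantitative HTS format: methyltransferase activity on a biotin-tagged H3K9 peptide is measured by AlphaScreen, using a rabbit anti-monomethyl-H3K9 antibody with streptavidin donor and anti-IgG acceptor beads. Final levels are 20 nM enzyme, 500 nM peptide, 20 uM SAM; 2 h RT.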
Tau ThT inhib = tau fibrillization inhibition (ThT binding) | P10636 | recombinant tau K18 P301L (four-repeat tau fragment), heparin-induced fibrillization, ThT fluorescence | Potency, µM (doses to about 57.4 µM), for the others: top-dose activity, negative = inhibition, most hits filed as inhibitors | 2.1% of 270,000 active; note: potency is the fitted concentration of half-maximal effect; nearly all actives have a fitted effect of over 55% in size
Target sequence (P10636 561-689 P618L limits assumed): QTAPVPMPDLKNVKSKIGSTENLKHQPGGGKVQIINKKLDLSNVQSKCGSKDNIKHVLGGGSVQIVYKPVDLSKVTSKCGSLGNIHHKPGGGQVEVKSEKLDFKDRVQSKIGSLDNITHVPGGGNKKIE
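Recombinant human tau K18 fragment […] carrying P301L, 15 uM unlabeled plus 0.24 uM Alexa 594-labeled, was fibrillized with 20 uM heparin in 100 mM sodium acetate pH 7 for 6 hr at 37 C; 30 uM ThT fluorescence read after 1 hr.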
Sfp PPTase inh = Sfp phosphopantetheinyl transferase inhibition. Q9F4F7. Biochemical Sfp PPTase activity, qHTS. Potency, µM, for the others: largest response in the series, negative = inhibition, actives largely listed as inhibitors. 3.5% of 310,000 active;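 note: the enzyme is Sfp with the accession as filed and its product quenches rhodamine fluorescence; potency is the fitted concentration of half-maximal effect; 0% = enzyme reaction without inhibitor and -100% = no enzyme wells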
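Reaction rates are the 30-min fluorescence difference (ex 525, em 598 nm) in wells containing 15 nM Sfp, 5 uM rhodamine-CoA and 12.5 uM BHQ-2-YbbR at pH 7.6 with 10 mM MgCl2.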
Tau fibril FP = blocks human tau fibril formation measured by polarization | 0.39% of 280,000 active | K18 P301L tau heparin fibrillization, Alexa594 FP, 6 h | P10636 | Potency, µM (titrated, usually from 57.7 µM), inactives show at the highest dose activity, negative = inhibition, actives largely listed as inhibitors; note: potency is the fitted concentration of half-maximal effect; nearly all actives have a fitted effect of over 55% in size
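Steps: dispense K18 P301L tau (15 uM plus 0.24 uM Alexa 594 tracer, final) in pH 7 sodium acetate; add compound; add heparin (20 uM final); incubate 6 hr, 37 C; add ThT (30 uM final); after 1 hr ambient, read FP.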
Numbers without * were called inactive; ! = not confirmed by another sample; [ ] = remark or other dose. Unless noted, calls come from the whole dose curve; as a rule, active = well fitted curve in the direction sought with a large enough effect; inconclusive = small, poorly fitted or top-dose-only effect, or another doubt; inactive = no such curve, though single readings can be large; an effect the other way counts as inactive or inconclusive. Unless noted, % is set by controls: 0 for no effect and ±100 for the full control effect.

Results for C/C(=N\NC(=O)c1ccccc1Br)c1ccc(N2CCOCC2)cc1 ?
Tau fluor cs: -9%; Coupling enz: -4; G9a block: -3%; Tau ThT inhib: inconclusive; Sfp PPTase inh: 11%; Tau fibril FP: 0%

How did COc1ccc(/C=C2\C(=O)ON=C2c2ccccc2)cc1 do in these assays?
Coupling enz: -1; G9a block: 40µM*; Sfp PPTase inh: 40µM*

How did COc1ccccc1CNC(=O)c1cc2cc3ccc(Cl)cc3nc2o1 do in these assays?
Tau fluor cs: -3%; G9a block: -23%[59 µM]; Tau ThT inhib: 5%; Tau fibril FP: inconclusive

How did O=c1[nH]c2ccc(Cl)cc2c(-c2ccccc2)c1SC(=S)N1CCOCC1 do in these assays?
Tau fluor cs: -29%; Coupling enz: 1; G9a block: inconclusive; Tau ThT inhib: -16%; Sfp PPTase inh: 11µM*; Tau fibril FP: 13%

Results for O=C(Cc1c(Cl)cccc1Cl)N1CCN(S(=O)(=O)c2cccs2)CC1 ?
G9a block: -11%[12.7 µM]

What do the screens show for `Cc1cc(C(=O)N2CCN(C/C=C/c3ccccc3)CC2)no1`?
Tau fluor cs: -6%; Coupling enz: -3; G9a block: 50µM*; Tau ThT inhib: -5%; Sfp PPTase inh: -7%; Tau fibril FP: 4%

How did COc1ccccc1NS(=O)(=O)c1ccc(N/N=C/c2c(C)nn(-c3ccccc3)c2N2CCCC2)c([N+](=O)[O-])c1 do in these assays?
Tau fluor cs: inconclusive; Coupling enz: -1; G9a block: 4.5µM*; Tau ThT inhib: inconclusive; Sfp PPTase inh: 16%; Tau fibril FP: 21%

How did CC#C[C@]1(O)CC[C@H]2[C@@H]3CCC4=CC(=O)CCC4=C3[C@@H](c3ccc(N(C)C)cc3)C[C@@]21C do in these assays?
Tau fluor cs: -24%; Coupling enz: -1; G9a block: 9.5µM*!; Tau ThT inhib: -21%; Sfp PPTase inh: -5%; Tau fibril FP: 9%

How did CCOc1ccc(NC(=O)c2cc(SC)ccc2Cl)cc1 do in these assays?
Tau fluor cs: -2%; Coupling enz: 3; G9a block: 11%[59 µM]; Tau ThT inhib: -4%; Sfp PPTase inh: 11%; Tau fibril FP: -1%

What do the screens show for `CC(=O)N(Cc1cc(=O)[nH]c2ccccc12)c1cccc(C)c1`?
Tau fluor cs: -19%; Coupling enz: 4; G9a block: inconclusive; Tau ThT inhib: inconclusive; Sfp PPTase inh: 45µM*; Tau fibril FP: inconclusive

What do the screens show for `CCC(C)NC(=O)c1ccc2c(c1)S(=O)(=O)c1ccccc1C2=O` (centres undefined)?
G9a block: 20µM*; Sfp PPTase inh: 1%

What do the screens show for `COc1ccc(-c2ccc(-c3cc(=O)oc4cc(OC)c(OC)c(OC)c34)cc2)cc1OC`?
Tau fluor cs: -20%; Coupling enz: 0; G9a block: 9%[59 µM]; Tau ThT inhib: -14%; Sfp PPTase inh: -15%; Tau fibril FP: 10%

How did CC(=O)C1=C(O)C(=O)N(Cc2cccnc2)C1c1ccccc1Cl (centres undefined) do in these assays?
Tau fluor cs: 9%; Coupling enz: 10; G9a block: -7%[59 µM]; Tau ThT inhib: 2%; Sfp PPTase inh: 8%; Tau fibril FP: 4%

Results for Cc1cccc(C)c1NC(=S)Nc1ccccc1C(=O)NCc1ccco1 ?
Tau fluor cs: -3%; Coupling enz: 5; G9a block: -4%[59 µM]; Tau ThT inhib: 3%; Sfp PPTase inh: -13%; Tau fibril FP: 1%

How did COc1ccccc1-c1cn[nH]c1-c1ccc(OCc2ccccc2)cc1O do in these assays?
Tau fluor cs: 11µM*[quencher]; Coupling enz: -1; G9a block: 21%[59 µM]; Tau ThT inhib: -13%; Sfp PPTase inh: 15%; Tau fibril FP: inconclusive

What do the screens show for `NS(=O)(=O)c1cccc(NC(=S)NC(=O)c2cccc([N+](=O)[O-])c2)c1`?
Tau fluor cs: -16%; Coupling enz: 2; Tau ThT inhib: -12%; Sfp PPTase inh: 50µM*; Tau fibril FP: 0%

What do the screens show for `NC(=O)c1c(NC(=O)c2cccnc2Cl)sc2c1CCCC2`?
Tau fluor cs: -7%; Coupling enz: 4; G9a block: 18µM*; Tau ThT inhib: -14%; Sfp PPTase inh: 1%; Tau fibril FP: 1%

Results for COc1cc(C)c(/C=C/C(C)=C/C=C/C(C)=C/C(=O)O)c(C)c1C ?
Tau fluor cs: inconclusive; G9a block: inconclusive; Tau ThT inhib: 25µM*; Sfp PPTase inh: -13%; Tau fibril FP: -11%

Results for CCc1cc(-c2n[nH]c(C)c2-c2nc3ccccc3n2C)c(O)cc1O ?
Tau fluor cs: -25%; Coupling enz: -20; G9a block: -42%; Tau ThT inhib: -4%; Sfp PPTase inh: 18%; Tau fibril FP: 9%

Results for O=S(=O)(c1cccc(COc2c(Cl)cccc2Cl)c1)N1CCOCC1 ?
G9a block: 19%

What do the screens show for `Cc1ccc(OCC(O)CN2CCN(Cc3ccc4c(c3)OCO4)CC2)cc1C` (centres undefined)?
Tau fluor cs: 1%; Coupling enz: -3; G9a block: -15%[59 µM]; Tau ThT inhib: -1%; Sfp PPTase inh: -5%; Tau fibril FP: -2%

What do the screens show for `CC(CNC(=O)Cn1ccc2cc(S(=O)(=O)N3CCCCC3)ccc21)c1ccccc1` (centres undefined)?
Tau fluor cs: -24%; G9a block: -3%[59 µM]; Tau ThT inhib: 1%; Tau fibril FP: -10%

What do the screens show for `NS(=O)(=O)c1ccc(N/N=C2/CCCc3ccccc32)c([N+](=O)[O-])c1`?
Tau fluor cs: 2%; Coupling enz: -2; G9a block: -34%; Tau ThT inhib: 7%; Sfp PPTase inh: -6%; Tau fibril FP: -4%

Results for CC(Oc1ccccc1)C(=O)Nc1nnc(S(=O)(=O)N(C)c2ccccc2)s1 (centres undefined) ?
G9a block: 19%; Sfp PPTase inh: 15%

Results for NS(=O)(=O)c1ccc(N=NN2CCCCC2)cc1 ?
Tau fluor cs: -7%; Coupling enz: 1; G9a block: inconclusive; Tau ThT inhib: -14%; Sfp PPTase inh: 3%; Tau fibril FP: 4%

How did O=C(Nc1cccc(-c2nc3cccnc3s2)c1)c1cccc(Br)c1 do in these assays?
Tau fluor cs: -30%; G9a block: 18µM*; Tau ThT inhib: inconclusive; Tau fibril FP: 4%

Screening data from PubChem.
